# PubChem BioAssay AID2530 (National Center for Advancing Translational Sciences (NCATS), 2010)
# Records with an inconclusive call do not appear. Unmarked numbers belong to inactive results. Activity calls are given as the source filed them. Calls follow the shape of the dose curve; as a rule, active = well fitted inhibition curve with a large enough effect; inconclusive = small, poorly fitted or top-dose-only effect; inactive = flat fitted curve, though single readings scatter.
# Target: Luciferin 4-monooxygenase (Photuris pensylvanica) (UniProt Q27757)
# Assay: Secondary Assay for Luciferase (Kinase-Glo TM) Inhibition Counterscreen;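 as to activity, negative = inhibition: 0% = DMSO only and -100% = 40 µM SIB 1757 full inhibition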
# Conditions: Kinase-Glo luciferase enzyme, luminescence; series mostly up to 58.1 µM; activity, negative = inhibition: at the top concentration
# Method in brief: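 Kinase-Glo firefly-type luciferase with 10 uM ATP in 50 mM imidazole pH 7.2, 50 mM KCl, 7 mM MgCl2, 0.01% Tween 20, 0.05% BSA. Luminescence read after 8 min at ambient temperature, normalized to DMSO and 40 uM SIB 1757, then Hill-fitted.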
# Potency is read from the fitted curve at half-maximal effect.
Structure (SMILES),"activity, negative = inhibition",Potency
Cc1ccc(NS(=O)(=O)c2cc3c(cc2C)NC(=O)CO3)cc1C,-0.951%,
Cc1ccc(C(=O)N2c3ccccc3CC2C)o1 (stereo unspecified),,18.3 µM (active)
c1ccc(-c2nc(-c3ccccn3)no2)cc1,,3.66 µM (active)
Cc1ccc(NS(=O)(=O)c2ccc3c(c2)CCN(C(=O)C(F)(F)F)C3)cc1C,-1.2%,
O=CN/C=C/c1cc(O)ccc1O,-4.82%,
O=C1c2ccccc2C(=O)N1c1ccc(O)cc1,-1.83%,
Cc1ccc(NS(=O)(=O)c2ccc3c(ccn3C)c2)cc1C,1.35%,
O=C1c2ccccc2C(=O)N1c1ccncc1,-6.64%,
O=C1CCc2cc(S(=O)(=O)NCc3ccccc3)ccc2N1,-4.55%,
O=C1c2ccccc2C(=O)N1c1cc(=O)c2ccccc2[nH]1,1.52%,
O=C1c2ccccc2C(=O)N1c1noc2ccccc12,3.69%,
COC(=O)CSC1=NS(=O)(=O)c2ccccc21,-7.15%,
COc1ccc(-c2cn3ccc(C)cc3n2)cc1,,8.19 µM (active)
O=C1CCc2cc(S(=O)(=O)Nc3ccc(F)cc3)ccc2N1,-1.28%,
O=C1c2ccccc2C(=O)N1c1ccccc1O,-2.87%,
Cc1ccc(NS(=O)(=O)c2ccc(Cl)cc2)cc1C,-0.974%,
Cc1ccccc1OC1=NS(=O)(=O)c2ccccc21,-2.81%,
CN=c1nc(-c2ccccc2)n(-c2ccccc2)s1,-0.55%,
COc1ccc(N=Nc2n(C)c3ccccc3[n+]2C)cc1,,10.3 µM (active)
O=C1c2ccccc2C(=O)N1c1cnc2ccccc2c1,0.332%,
O=C1CCc2cc(S(=O)(=O)Nc3ccccc3F)ccc2N1,3.13%,
